This is a sample that favours compounds with a hit; in the whole collection about 21% have one here.
CHX counter: counter-screen hit for Shiga toxin inhibitors, cycloheximide | cell reporter, cycloheximide protein synthesis inhibition counterscreen | max response, % | 300,000 compounds, 12% hits | AID 2314; in the data active = max response mostly above about 13%, no sharp cut-off; inactive = mostly below about 14%; also: read at 38.3 µM for the half of the compounds with a filed dose; 0% is about no effect
Pf growth 96h: P. falciparum growth inhibition at 96 hour, primary screen for plastid delayed-death inhibitors. AID 504834. 320,000 compounds, 6.9% hits. P. falciparum luciferase reporter growth, 96 h. Potency, µM (doses to about 28.7 µM), for inactives: top-dose activity change, negative = inhibition, actives largely listed as inhibitors; also: potency is read from the fitted curve at half-maximal effect; % is scaled to controls: 0 for no effect and ±100 for the full control effect
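Erythrocytes infected with luciferase-expressing P. falciparum were dispensed at 2% hematocrit and 0.05% parasitemia (final), then incubated with compounds 96 hours at 37 C in 5% CO2. Luminescence after detection reagent addition reported growth.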
Pf growth 48h: P. falciparum growth inhibition at 48 hours (one generation) | AID 504832 | P. falciparum luciferase growth in erythrocytes, 48 h | Potency, µM (doses to about 28.7 µM), inactives show at the highest dose activity change, negative = inhibition, most hits filed as inhibitors | 310,000 compounds, 5.9% hits; also: potency is read from the fitted curve at half-maximal effect; % is scaled to controls: 0 for no effect and ±100 for the full control effect
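Luminescence readout; reporter = integrated firefly luciferase in P. falciparum. RBC culture at 2% hematocrit, 0.1% parasitemia final, 37 C/5% CO2; decreased signal taken as growth inhibition.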
Shiga inhibitor: inhibitors of Shiga toxin in Vero cells. Vero cells, Shiga toxin protein synthesis inhibition reporter. inhibition, % at 38.7 µM. AID 2315. 290,000 compounds, 9.2% hits; in the data active = inhibition mostly above about 28%, no sharp cut-off; inactive = mostly below about 43%; also: 0% is about no effect
An asterisk follows results filed as active; i = inactive; u = inconclusive; x = no result given; + = active, no number; [ ] = remark or other dose. Unless noted, calls follow the shape of the dose curve; as a rule, active = well fitted inhibition curve with a large enough effect; inconclusive = small, poorly fitted or top-dose-only effect, or another doubt; inactive = no such curve, though single readings can be large or run the other way.

SMILES	CHX counter	Pf growth 96h	Pf growth 48h	Shiga inhibitor
COc1cc(C(C)=O)ccc1OCC(=O)N1CCc2ccccc2C1	-3	u	-22%	-3
CCOC(=O)c1c(NC(=O)C(Sc2ccccc2)c2ccccc2)sc(C(=O)N(C)C)c1C (stereo not drawn)	1	u	3.3µM*	-7
C=CCNc1nc(Nc2ccc(OC)cc2OC)nc(OCC)n1	-4	u	-10%	5
O=C(OCC(=O)N1CCCc2ccccc21)c1cc(Cl)ccc1O	8	0%	17%	-12
O=C(Nc1nccs1)c1ccc(N2CCOCC2)c([N+](=O)[O-])c1	50*	48%	132%	86*
CCCCSc1ncnc2[nH]ncc12	23*	41%	7%	25
Cc1ccc(-n2cccn2)c(CN2CCC(CO)(CCc3ccccc3)CC2)c1	10	u	u	-16
COc1ccc(-c2n[nH]c3c2CN(C(=O)c2ccc(OC)c(OC)c2)CC3)cc1	-10	12µM*	u	-7
COC(=O)[C@@]12CCCCN1[C@H](c1ccc(-c3ccc(F)cc3)cc1)[C@@H]1C(=O)N(C)C(=O)[C@@H]12	x	13µM*	u	x
Cc1cccc(C)c1OCc1cc(C(=O)N(C)Cc2cc(C3CC3)n[nH]2)no1	32*	5%	u	50*
CCOC(=O)Cn1nnc(-c2ccc(SC)cc2)n1	47*	x	24%	67*
c1ccc(OCCN2CCN(C(c3ccccc3)c3ccccc3)CC2)cc1	-2	1%	u	-5
Cc1ccc(-c2nnn(CC(=O)N(c3ccccc3)C(C(=O)NCC3CCCO3)c3ccc(Cl)cc3)n2)cc1 (stereo not drawn)	5	8.3µM*	u	13
CCOC(=O)Nc1cccc(Nc2ccccc2)c1	11	x	-25%	16
Cc1cccnc1N1C(=O)c2ccc(C(=O)O)cc2C1=O	-2	37%	-6%	-12
O=C(Nc1cccc(-c2nc3ccccc3s2)c1)c1cc(=O)c2ccccc2o1	14	90%	66%	31*
CC(C)c1ccc(NC(=O)C(c2ccccc2)N2CC(=O)Nc3ccccc32)cc1 (stereo not drawn)	33*	u	35%	+
CCOC(=O)c1c(NC(=O)CN2CCOCC2)sc2c1CCCC2	-5	x	x	-19
O=C(c1cc2ccccc2oc1=O)N1CCN(S(=O)(=O)c2ccccc2)CC1	-3	-25%	u	-5
CCC(=O)Nc1ccc(NC(=O)CSc2nnnn2-c2ccc(OC)cc2)cc1	-2	87%	u	20
Cc1cc(/C=C/C(=O)O)c(C)n1-c1ccc(Cl)cc1	-2	-34%[1.15 µM]	-26%[1.15 µM]	-14
CC(C)(C)c1ccc(C(=O)NCCCNC(=O)c2ccccn2)cc1	11	-20%	10%	42*
CSc1ccccc1NC(=O)COc1ccc(Cl)cc1Cl	17*	u	10%	43*
COc1ccc(N=C2SC(CC(=O)Nc3cccc(Cl)c3)C(=O)N2Cc2ccco2)cc1 (stereo not drawn)	37*	u	u	16*
Cc1nccn1S(=O)(=O)c1ccc(Br)cc1Br	-3	13µM*	1.9µM*	-1
SMILES	CHX counter	Pf growth 96h	Pf growth 48h	Shiga inhibitor
COc1ccc(OC)c(-c2csc(NC(=O)Cc3ccccc3)n2)c1	24	u	u	45
COC(=O)c1ccc(CSc2nnc(NCc3ccccc3)s2)o1	-3	u	u	16
Cc1ccc(-c2cc(-c3n[nH]c(=S)n3C)c3ccccc3n2)cc1	21	u	u	46
CCN1C(=NCCOC)N[C@@H](c2cccc(C(F)(F)F)c2)C(C(=O)OC)=C1C	0	2.1µM*	-24%	-7
COc1ccc(N=C2SC(CC(=O)Nc3ccccc3)C(=O)N2Cc2ccccn2)cc1 (stereo not drawn)	21	u	u	14
CCOc1ccc(S(=O)(=O)N(CC)CC(=O)NCc2cccnc2)cc1C	-1	-18%	18%	-5
Cc1cccc(CN2C(=O)N/C(=C/c3cc(C)n(-c4cc(C)ccn4)c3C)C2=O)c1	-4	x	12µM*	-10
COc1cccc(-c2cc(C(=O)N3CCN(c4ncccn4)CC3)c3ccccc3n2)c1	19*	-23%	u	59*
Clc1ccc(-c2nnc3sc(-c4ccc(Br)o4)nn23)c(Cl)c1	-1	-11%[5.75 µM]	27%	-7
COc1cccc(NC(=O)Cn2c(=O)n(CCC(=O)NC3CCN(Cc4ccccc4)CC3)c(=O)c3ccccc32)c1	3	15µM*	u	12
CC(=O)Nc1ccc(-c2nnc(SCC(=O)Nc3ccc4c(c3)oc3ccccc34)n2C)cc1	16*	u	0%	44
Cc1ccc(NC(=O)CC(C)CC(=O)NCc2ccccc2)cc1Cl (stereo not drawn)	1	u	-1%	-6
CC(C)COc1ccc(C(=O)Nc2ccccc2[N+](=O)[O-])cc1	53*	10µM*	120%	+
CC(=O)Nc1ccc(S(=O)(=O)NCCC(=O)N2CCc3ccccc32)cc1	6	-15%	3%	-10
COc1ccc(/C(C)=N/NC(=O)c2nnn(-c3nonc3N)c2-c2cccs2)cc1OC	1	-14%	-6%	16
CC(OC(=O)c1cccc(S(=O)(=O)N2CCCCC2)c1)C(=O)NCC1CCCCC1 (stereo not drawn)	x	49%	-7%	x
COc1ncccc1-c1nnn(-c2ccc(F)cc2)n1	54*	251%	410%	71*
COc1cc(CCC(=O)OCC(=O)Nc2ccc(F)cc2F)cc(OC)c1OC	-2	-26%	0%	4
CCOc1ccc(NC(=O)CN(C)C(=O)CC2CCCC2)cc1OCC	x	13µM*	u	x
COc1cc2c(cc1NS(=O)(=O)N1CCCCC1)oc1ccccc12	4	x	5%	-19
CCOC(=O)c1cc(-c2ccc3c(c2)OCCO3)nc2c1c(C)nn2CCC#N	-2	x	9.3µM*	13
COc1c(-c2ccc(O)cc2)oc2cc(O)cc(O)c2c1=O	7	-7%	u	11
CC(C)Oc1ccc(C(=O)NCCCNC(=O)c2cccnc2)cc1	6	3%	8%	20
COc1cc2c(cc1OC)CN(c1ccc([N+](=O)[O-])cc1Cl)CC2	6	u	u	13
Cc1cc(=O)oc2cc(OC(C)C(=O)NC3CCN(Cc4ccccc4)CC3)ccc12 (stereo not drawn)	22*	-1%	u	1
CC(C)(Oc1ccc(Cl)cc1)C(=O)N(Cc1ccccc1)c1ccccn1	-2	1.9µM*	u	-13
CSc1ccccc1C(=O)N1CCC(n2nccc2NC(=O)C(C)(C)C)CC1	-1	8%	u	-4
Cc1ccc(/C=N/N2CCOCC2)s1	46*	92%	i	68*

Source: PubChem (National Center for Advancing Translational Sciences (NCATS))
